Compound activity: PubChem, National Center for Advancing Translational Sciences (NCATS)
Rows were chosen to be rich in hits. Some 17% of all compounds tested hit in one or more screens of this group.
TDP1 cell CPT: qHTS for Inhibitors of human tyrosyl-DNA phosphodiesterase 1 (TDP1): qHTS in cells in presence of CPT. chicken DT40 Tdp1-/-;hTDP1 cells + 20 nM CPT, ATP luminescence, 48 h. Potency, µM (top dose mostly 46.2 µM), for the others: at the top dose activity change, negative = growth inhibition, usual class: inhibitors. hit rate 12% among 420,000. AID 686979, 2013; note: % is set by controls: 0 for no effect and ±100 for the full control effect; nearly all actives have a fitted effect of over 55% in size
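Chicken DT40 Tdp1-/- cells stably complemented with human TDP1 were seeded at 400 cells/well in medium containing 20 nM camptothecin, exposed to pin-transferred compounds, and grown at 37 °C for at least 48 hr. Viability was read as ATP luminescence.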
TDP1 inh: qHTS Assay for Inhibitors of Tyrosyl-DNA Phosphodiesterase (TDP1); Potency, µM (top dose mostly 130 µM), for the others: at the top dose activity change, negative = inhibition, hits mostly inhibitors; recombinant TDP1, AlphaScreen DNA substrate cleavage; hit rate 0.28% among 350,000; Tyrosyl-DNA phosphodiesterase 1 (Homo sapiens), Q9NUW8; AID 485290, 2010; note: % is set by controls: 0 for no effect and ±100 for the full control effect; nearly all actives have a fitted effect of over 40% in size
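Recombinant E. coli-expressed Tdp1 (1 nM) preincubated with compound 15 min at RT, then 5'-biotin/3'-phosphotyrosine-FITC DNA substrate (15 nM) added for 5 min. AlphaScreen beads (10 ug/ml) added, 10 min RT; tyrosine-FITC cleavage read as signal loss.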
TDP1 cell noCPT: qHTS for Inhibitors of human tyrosyl-DNA phosphodiesterase 1 (TDP1): qHTS in cells in absence of CPT; DT40 Tdp1-/- hTDP1 cells, no CPT, ATP luminescence, 48 h; Potency, µM (top dose mostly 46.2 µM), for inactives: at the top dose activity change, negative = growth inhibition, most hits filed as inhibitors; hit rate 15% among 420,000; AID 686978, 2013; note: % is set by controls: 0 for no effect and ±100 for the full control effect; nearly all actives have a fitted effect of over 55% in size
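Chicken DT40 Tdp1-/- cells complemented with human TDP1, screened without camptothecin (DMSO vehicle only), 400 cells/well. Compounds pin-transferred, cells incubated at 37 °C for at least 48 hr. Growth read as ATP-dependent luminescence (CellTiter-Glo, 30 min at RT).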
ClpP mod: qHTS Assay for Activators of ClpP; ATP-dependent Clp protease proteolytic subunit (Bacillus subtilis (strain 168)), P80244; purified B. subtilis ClpP, FRET peptide cleavage, 20 min; Potency, µM (series often up to 57.5 µM), for the others: at the highest dose activity change, negative = active; hit rate 1.9% among 340,000; AID 651965, 2013; active = well fitted falling curve with a large enough effect; inconclusive = small, poorly fitted or top-dose-only effect; inactive = no such curve, though single readings can be large or run the other way; note: the source files actives as falling curves though it sought activators and does not explain the sign; nearly all actives have a fitted effect of over 65% in size
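ClpP 10 microg/mL final, pH 8 Tris/KCl buffer with BSA, glycerol, Tween-20; compound pinned in; FRET-FV substrate; RT 20 min; Ex320/Em430; ΔFRET vs ADEP 5.8 microM, DMSO, no enzyme.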
An asterisk follows results filed as active; u = inconclusive; x = not tested or not shown; [ ] = remark or other dose. Unless noted, calls come from the whole dose curve; as a rule, active = well fitted curve in the direction sought with a large enough effect; inconclusive = small, poorly fitted or top-dose-only effect, or another doubt; inactive = no such curve, though single readings can be large; an effect the other way counts as inactive or inconclusive. Potency is the fitted concentration of half-maximal effect.

SMILES	TDP1 cell CPT	TDP1 inh	TDP1 cell noCPT	ClpP mod
Cn1c(SCC(=O)c2ccccc2)ncc(C(=O)Nc2ccccc2)c1=O	u	-2.7%	20.6µM*	1.2%
Cc1cc(C)c(CN2CCC(n3nccc3NC(=O)c3ccccc3Cl)CC2)cc1C	14.6µM*	-0.9%	u	-3.4%
Cc1nc2ccc(NC(=O)CCS(=O)(=O)c3ccc(Cl)cc3)cc2s1	11.6µM*	4.5%	14.6µM*	-2.3%
CCN1C(=O)c2ccccc2S(=O)c2ccc(C(=O)NCCN(CC(C)C)CC(C)C)cc21 (centres undefined)	u	x	23.1µM*	1.7%
CCn1cc(C(=O)NC(C)c2ccccc2)c(=O)c2cc(S(=O)(=O)N3CCc4ccccc4C3)ccc21 (centres undefined)	u	0.0%	16.4µM*	-2.8%
COc1cc(/C=C(/C(=O)c2cccs2)c2nc3ccccc3[nH]2)cc(OC)c1O	u	7.8%	16.4µM*	-1.3%
CCN(CC)CCC(=O)c1ccc(F)cc1	2.91µM*	6.2%	2.31µM*	2.3%
Cc1cccc(-c2nc3scc(CCNC(=O)c4ccccc4Cl)n3n2)c1	u	5.4%	20.6µM*	1.1%
O=C(NNC1=NC2(CCCC2)Cc2ccccc21)c1ccncc1	1.0%	6.2%	-14.7%	x
Cc1cc(Br)cn2c(Cc3cccc(F)c3)c(-c3ccc(C#N)cc3)nc12	18.4µM*	x	u	-7.5%
CCOc1cc(/C=C(/C#N)c2nc3ccccc3[nH]2)ccc1OCc1ccc(C(=O)O)o1	-23.1%	-5.8%	u	-4.8%
COc1ccccc1-c1nc(NCc2cccnc2)c2ccccc2n1	-17.5%	x	u	x
Cc1cc(C)cc(Nc2ncc3c(n2)CC(c2ccco2)CC3=O)c1 (centres undefined)	u	8.2%	u	-1.8%
Cc1ccc(NC(=O)C/C(N)=N/OC(=O)Nc2ccc(C)c(Cl)c2)cc1	-0.2%	1.2%	-10.5%	x
CC[C@H]1C2=C3C(CC[C@H]4C(OCc5ccc(F)cc5C(F)(F)F)OC[C@](C)([C@@H]34)N(C(=O)OC(C)(C)C)C2)C(COC(C)=O)C1COC(C)=O (some centres undefined)	x	6.3%	x	x
CC(=O)c1c(C)oc2ccc(N(C(=O)Oc3ccccc3)S(=O)(=O)c3ccc(C(C)(C)C)cc3)cc12	5.17µM*	1.3%[12.3 µM]	9.2µM*	0.1%
COc1cccc(C(=O)NCC2CCN(c3ccc(S(=O)(=O)N4CCOCC4)cc3)CC2)c1	u	4.0%	u	-1.9%
Cc1ccc(NC(=O)CCl)c(C)c1	u	0.0%	25.9µM*	-4.7%
O=S(=O)(NCc1ccc(F)cc1)c1ccc(N2CCCCS2(=O)=O)cc1	23.1µM*	-6.2%	20.6µM*	-1.6%
O=C(CSc1cn[nH]n1)Nc1ccccc1C(=O)O	1.9%	x	-1.1%	x
COc1ccc(-c2noc(CSc3nc(-c4ccccc4)cc(=O)[nH]3)n2)cc1OC	-4.1%	-6.6%	-14.9%	0.8%
C=CCn1cc(C(=O)OCC)c(=O)c2cc(F)c(F)cc21	2.9%	1.3%	-1.2%	1.0%
O=S(=O)(c1cccc(Cl)c1)c1nnn2c1nc(NCc1ccc3c(c1)OCO3)c1sccc12	u	5.1%	23.1µM*	u
Cc1cccc(NC(=O)COc2ccccc2C(=O)Nc2ccccc2)c1	u	x	u	17.3%
COc1ccc(C(=O)NCC(c2ccc3c(c2)OCO3)N2CCN(c3ccccc3F)CC2)cc1 (centres undefined)	7.31µM*	6.6%	5.17µM*	-0.6%
SMILES	TDP1 cell CPT	TDP1 inh	TDP1 cell noCPT	ClpP mod
CC(C)(C)C(=O)N1CCN(c2ccc(NC(=O)c3ccco3)cc2)CC1	-5.5%	x	-20.1%	x
COc1ccc(C(=O)NCC(=O)OCC(=O)Nc2sccc2C#N)cc1OC	-13.4%	2.7%	-5.6%	1.0%
CCN(CC(=O)Nc1c(Cl)cccc1Cl)C(=O)C1CCN(c2ncnc3sc(C)c(C)c23)CC1	-13.3%	3.2%	u	0.8%
O=C(N/N=C/c1ccc(N2CCOCC2)cc1)c1ccncc1	-21.3%	1.1%	-22.9%	0.5%
Cc1nc2ccc(NS(=O)(=O)c3ccc(F)c(F)c3)cc2s1	18.4µM*	0.0%	u	-4.2%
Cc1cc(CN(C)C(=O)c2cc(COc3ccc4ncccc4c3)on2)on1	7.31µM*	x	6.51µM*	-6.7%
CCCn1c(=O)c(C(=O)Nc2cccc(C)c2)c(O)c2ccccc21	u	x	u	-20.5%
COC(=O)COc1cccc2c(=O)n(CC(=O)NCc3ccc(F)cc3)ccc12	1.03µM*	x	1.16µM*	u
CC(NC(=O)c1cccs1)C(c1cccs1)N1CCN(c2ccccc2)CC1 (centres undefined)	-24.4%	0.2%	-16.8%	0.6%
O=C(CCCn1c(=O)c2cccn2c2cccnc21)NCc1cccc(Br)c1	u	5.2%	u	-13.7%
CCCN1C(C(=O)c2ccccc2)=C(OC(=O)C(C)(C)C)c2ccccc2S1(=O)=O	4.11µM*	6.1%	5.17µM*	0.2%
COc1ccccc1N1CCN(C(=O)C2CCN(C(=O)c3ccccc3Cl)CC2)CC1	u	0.0%	-24.6%	0.1%
O=[N+]([O-])c1ccc(-[n+]2ccc3ccccc3c2)c([N+](=O)[O-])c1	1.03µM*	3.4%	1.3µM*	0.2%
O=S1(=O)C[C@@H](N2CCCC2)[C@H](COCc2ccccc2)N1	-27.1%	x	12.8%	1.2%
Cc1cccc(C)c1NC(=O)CN(C)C(=O)C1CCN(c2ncnc3sc(C)c(C)c23)CC1	u	x	u	-0.2%
Cc1nnc(NC(=O)CSc2nc(C(C)C)nc3sc(C)c(C)c23)s1	u	0.0%	8.2µM*	-5.0%
COc1ccc(-c2noc(CCCC(=O)Nc3cccc(Cl)c3C)n2)cc1	u	3.6%	u	-2.0%
O=C(CCC1N=C2c3ccccc3N=C(SCc3cccc(F)c3)N2C1=O)NC1CCCCC1 (centres undefined)	-11.5%	-7.4%	-21.4%	-23.4%
COc1ccc2nc(N/C(N)=N/S(C)(=O)=O)nc(C)c2c1	-5.8%	8.3%	8.6%	3.1%
Cc1ccc(-n2nc3c(=O)n(C(C)C(=O)NCc4ccccc4C)nc(C)c3c2C)cc1 (centres undefined)	u	-8.5%	23.1µM*	-3.3%
O=C(C1=C[C@H](C2CCCCC2)C[C@H](OCCCCO)O1)N1CCN(Cc2ccc3c(c2)OCO3)CC1	11.6µM*	2.6%	18.4µM*	-3.5%
CCCCN(C(=O)c1ccc2c(c1)OCO2)c1c(N)n(CC(C)C)c(=O)[nH]c1=O	-8.6%	-3.2%	5.2%	0.9%
CCCS(=O)(=O)NCc1c(C)ncc2c1CCN(C(=O)c1c(F)ccc(F)c1F)C2	3.6%[9.04 µM]	x	-0.2%	x
Nc1ccc([N+](=O)[O-])c(N)c1	x	15.5%	x	x
